PAX8 reporter = PAX8 transcriptional activity inhibition. RMG-I TPO-luciferase reporter, SteadyGlo, 24 h. inhibition, % at 12.6 µM. 360,000 tested, 1.2% active;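 active means mean replicate inhibition at least 60% with every replicate also reaching 60%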;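 further: luciferase light reporting Pax8 driven TPO promoter activity; plate controls were median of neutral control wells for no effect and mitoxantrone controls for full effect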
PGC1a acetyl inh = lowers PGC1a acetylation signal in U2OS cells; AlphaScreen anti-acetyl-lysine; with virally co-expressed GCN5 acetyltransferase; inhibition, % at 15.6 µM; 350,000 tested, 0.17% active;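 active means every replicate shows inhibition of at least 40%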;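 further: 0% = neutral control wells and 100% = positive control wells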
F508del corr = CFTR F508del correction in bronchial cells | CFBE cells, YFP halide quenching; stimulated with forskolin plus potentiator P3; % fluorescence drop versus neutral controls | activity (quench increase), % at 7.58 µM | 350,000 tested, 0.36% active | AID 720511;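 active means mean added fluorescence quench of at least 8% versus neutral control, with both replicates also reaching 8%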;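 further: cells transiently co-express mutant CFTR-F508del with the halide-sensitive YFP; corrector assay measuring rescue of mutant channel to the surface after 24 h compound exposure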
EWS-Fli inh = inhibitors of EWS/Fli oncoprotein transcriptional activity | 350,000 tested, 0.67% active | A673 NR0B1-luciferase reporter, viability-normalised | inhibition, % at 12.6 µM | AID 651661;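 active means mean inhibition of at least 50% after viability correction, with every replicate also passing that limit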;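 further: firefly luciferase signal divided by Alamar Blue viability fluorescence both relative to DMSO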
HIV Env fusion = HIV envelope-mediated fusion inhibition; HeLa-JRFL Env/CEM21 cell fusion, luciferase; inhibition, % at 12.3 µM; 360,000 tested, 1.1% active; AID 651610;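 active means mean replicate inhibition score of at least 50 and every replicate individually at or above 50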;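 further: 0% = plate neutral controls and 100% = maraviroc near 300 nM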
GSIS activator = primary screen for activators of insulin secretion dependent on glucose, INS-1E cells, GLuc reporter luminescence | INS-1E GLuc reporter insulin secretion, 2-3 h | activation, % at 16.6 µM | 370,000 tested, 0.61% active | AID 743287;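 active means lowest replicate activation of at least 40%, so every replicate reaches that level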;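 further: 0% = median of neutral control wells and 100% = median of IBMX positive control wells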
* marks the source's active call; other numbers are inactive results; x = no result shown; [ ] = dose if it differs, or a comment. In the library only some 2.7% were active in any assay of this set; here they are far more common.

SMILES	PAX8 reporter	PGC1a acetyl inh	F508del corr	EWS-Fli inh	HIV Env fusion	GSIS activator
CCOC(=O)c1ccc(NC(=O)O[C@H]2[C@H](OC(=O)Nc3ccccc3)[C@@H](OC(=O)Nc3ccccc3)[C@@H](OC)O[C@@H]2CO)cc1	81.6*	x	-5.4	-13.4	-96.3[16.7 µM]	x
COc1ccc2[nH]c3c(N4CCC(O)(c5cccc(C(F)(F)F)c5)CC4)ncnc3c2c1	33.1	-11.8	x	x	100.1*	x
COC/C=C/C1=CC2=CC(=O)C(C)(OC(=O)c3cnc4ccccc4n3)C(=O)C2=CN1C1CC1 (stereo not given)	65.9*	5.2	-0.4	-30.7	-33.0	1.1
O=C(Nc1ccc(F)cc1)N[C@H]1CC[C@H](CCn2cc(-c3ccc(F)cc3)nn2)O[C@H]1CO	-2.4	-4.2	1.2	1.5	9.4[16.7 µM]	-1.2
O=C(O)C[C@@H]1C[C@@H]2c3cc(NC(=O)Nc4ccc(F)cc4)ccc3O[C@@H]2[C@H](CO)O1	x	5.3	-3.8	6.5	x	4.0
COc1ccc(NS(=O)(=O)c2ccc(N3CCCC3)c(N)c2)cc1	-6.5	-6.2	-2.0	-0.4	27.4	-7.6
CCNC(=O)[C@H]1[C@H](CO)[C@H]2Cn3c(ccc(-c4ccncc4)c3=O)[C@H]2N1Cc1ccccc1	5.5	x	-0.4	-3.7	x	-5.6
NC1=NC[C@H](Cc2ccc(O)cc2)N1CCc1cccc(F)c1	8.0	x	-4.1	-2.9	4.7	26.5
CNC(=O)C[C@@H]1CC[C@H]2[C@@H](COc3ccc(NC(=O)Nc4ccc(F)cc4)cc3C(=O)N2C)O1	-2.1	-1.8	-1.5	-0.1	2.6[16.7 µM]	6.9
CC1(C)CC2CC(C)(CN2S(=O)(=O)c2ccc(C(=O)Nc3ccc(S(=O)(=O)N4CCOCC4)cc3)cc2)C1 (stereo not given)	82.6*	x	-0.3	18.8	20.7	8.4
C[C@@H]1CN([C@@H](C)CO)C(=O)c2cccc(NS(=O)(=O)c3ccc(Cl)cc3)c2O[C@@H]1CN(C)Cc1ccc(-c2ccccc2)cc1	64.9*	-10.4	0.1	15.9	26.2[16.7 µM]	-16.5
CCc1ccc2[nH]c3nc(N/N=C/c4ccc(O)cc4O)nnc3c2c1	105.1*	x	5.9	39.1	40.3	23.2
Cc1c(Cl)cccc1NC(=S)NNc1ncc(C(F)(F)F)cc1Cl	x	8.1	x	x	67.5*	x
Cc1cc(C)nc(Nc2n[nH]c(COc3ccc4ccccc4c3)n2)n1	x	5.0	x	x	-0.6	61.6*
CO[C@@H]1CN(C)C(=O)c2ccc(NC(=O)c3cccc(F)c3)cc2OC[C@@H](C)N(CC2CC2)C[C@@H]1C	-2.0	-7.8	0.9	3.2	-13.8[16.7 µM]	0.7
CS(=O)(=O)N(CC(=O)Nc1ccc(CC#N)cc1)c1ccc(C23CC4CC(CC(C4)C2)C3)cc1	x	-32.0	2.5	-14.6	x	-9.7
Cc1csc(CNc2ncnc3ccc(-c4ccc5c(c4)OCO5)cc23)c1	45.0	3.4	1.7	19.0	60.7*	1.6
COc1c(Cl)cc(Cl)cc1C(=O)Nc1ccc(C(=O)O)cc1	2.9	3.6	x	x	x	17.6
Cc1ccccc1Cn1cnc2ccccc2c1=O	160.1*	x	x	-5.6	-25.7	x
COc1cccc(-c2ccc([C@H]3[C@@H](CO)N4C(=O)CN(C(=O)C5CCOCC5)C[C@@H]34)cc2)c1	-13.0	-25.0	-3.4	0.2	x	12.6
CCN(c1ccc(OC)cc1)S(=O)(=O)c1ccc(-c2cc(C)no2)s1	24.3	-24.0	2.2	6.8	18.1	-27.4
COc1ccc(NC(=O)Nc2ccc3c(c2)C(=O)N([C@@H](C)CO)C[C@@H](C)[C@@H](CN(C)CC2CCCCC2)OCCCC[C@@H](C)O3)cc1	76.7*	-20.4	-8.9	23.8	10.7[16.7 µM]	-7.9
C[C@@H]1CN([C@@H](C)CO)C(=O)Cc2cc(NC(=O)CCCN(C)C)ccc2O[C@@H]1CN(C)CC1CCCCC1	-26.9	-2.1	0.5	-8.6	-3.8[16.7 µM]	8.6
O=C(O)C[C@@H]1C[C@H]2c3cc(NS(=O)(=O)c4ccccc4)ccc3O[C@H]2[C@H](CO)O1	x	-4.9	0.0	2.4	x	-1.9
CCCCc1nc(Cl)c(CO)n1Cc1ccc(-c2ccccc2-c2nnn[nH]2)cc1	9.1	-3.9	-1.7	0.9	x	x
SMILES	PAX8 reporter	PGC1a acetyl inh	F508del corr	EWS-Fli inh	HIV Env fusion	GSIS activator
CCOC(=O)CN1CCCc2nc(C)c(C)cc21	-8.4	x	4.3	-1.4	84.4*	x
COc1ccccc1/C=C(/C(=O)OCC(=O)NCc1ccccc1)c1ccccc1	16.6	91.9*	x	x	5.0	3.4
COc1ccc2c3c(n(C)c2c1)[C@@H](CO)N(C(=O)C1CC1)CC31CCN(Cc2cccc(F)c2)CC1	34.9	0.2	5.8	4.6	x	-10.1
O=C1CCCc2[nH]c3cccc(/C(=C/c4ccccc4)c4ccccc4)c3c21	1.9	-7.7	-0.1	6.5	69.8*	18.6
C#CC(=O)N(c1ccc(OC)c(OC)c1)C(C(=O)NC1CCCC1)c1cccs1 (stereo not given)	x	102.7*	-5.9	45.2	x	36.9
CCCCn1nc2cc(C(=O)NCc3cc(C(F)(F)F)cc(C(F)(F)F)c3)ccc2c1OC	4.8	-0.9	3.2	-2.5	62.9*	-9.2
CC(C)(C)c1ccc(C(=O)N2CCCCCC2=O)cc1	37.3	x	x	x	91.2*	x

From PubChem
